Among the data in the supplement of paper PMC8866396 are cell viability values, retold here.

One test deals with IL-6-GFP PC-9GR. The experiment in a line: cell viability (CCK-8 OD) relative to DMSO control (fraction of control); higher = more viable cells. To be noted: compound concentration: 10 uM; treatment time: 48 h. The essentials: (§1)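 In 96-well plates, 3000 cells/well of PC-9 or PC-9GR lung cancer cells with lentiviral IL-6-GFP overexpression received each compound of a purchased 510-compound library at a final 10 μM for 48 h. Viability, measured by CCK-8 absorbance, is each well's optical density relative to the vehicle control well. Data come from two independent replicates.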

In another test the test system is IL-6-GFP PC-9. The description is as above. To be noted: compound concentration: 10 uM; treatment time: 48 h. The method, boiled down: as §1

± gives the standard deviation of the averaged measurements.

Consider `Nc1ccn(C2OC(CO)C(O)C2(F)F)c(=O)n1` (stereo not drawn) [Gemcitabine], for which the cell viability with IL-6-GFP PC-9GR came out at 0.5847 ± 0.0053; in the test on IL-6-GFP PC-9, 0.5589 ± 0.0046.
`O=C(OCCOCCO)c1ccccc1Nc1cccc(C(F)(F)F)c1` [Etofenamate]: the results for the cell viability in the test on IL-6-GFP PC-9GR and in the test with IL-6-GFP PC-9 were 1.01 ± 0.29 and 1.24 ± 0.13, respectively.
For the molecule `Cc1oncc1C(=O)Nc1ccc(C(F)(F)F)cc1` [Leflunomide], the cell viability in the test with IL-6-GFP PC-9GR turned out to be 1.1 ± 0.067; in the test with IL-6-GFP PC-9 it was 0.683 ± 0.21.
With `S=P(N1CC1)(N1CC1)N1CC1` [Thiotepa], the cell viability was determined as 1.02 ± 0.074 in the test with IL-6-GFP PC-9GR and 0.977 ± 0.074 in the test with IL-6-GFP PC-9.
Taken in the same sequence, the figures for `CN(C)C/C=C/C(=O)Nc1cc2c(Nc3ccc(F)c(Cl)c3)ncnc2cc1OC1CCOC1.O=C(O)/C=C\C(=O)O.O=C(O)/C=C\C(=O)O` (stereo not drawn) [Afatinib (BIBW2992) Dimaleate] were 0.22 ± 0.11 and 0.167 ± 0.22.
Taken in the same sequence, the figures for `CN(C)C(=O)COC(=O)Cc1ccc(OC(=O)c2ccc(NC(=N)N)cc2)cc1.CS(=O)(=O)O` [Camostat Mesilate] were 0.986 ± 0.098 and 1.13 ± 0.049.
On the same counts, the results for `Cc1cnc(NC(=O)C2=C(O)c3ccccc3S(=O)(=O)N2C)s1` [Meloxicam] are 1.2096 ± 0.0007 and 1.4 ± 0.41.
On to `CN(C)CCC(c1ccc(Br)cc1)c1ccccn1.O=C(O)/C=C\C(=O)O` (stereo not drawn) [Brompheniramine hydrogen maleate], for which the results for the cell viability in the test with IL-6-GFP PC-9GR and with IL-6-GFP PC-9 were 1.17 ± 0.23 and 1.09 ± 0.15, respectively.
In the case of `COC1CC2CCC(C)C(O)(O2)C(=O)C(=O)N2CCCCC2C(=O)OC(C(C)CC2CCC(OCCO)C(OC)C2)CC(=O)C(C)/C=C(\C)C(O)C(OC)C(=O)C(C)CC(C)/C=C/C=C/C=C/1C` (stereo not drawn) [Everolimus (RAD001)], the cell viability with IL-6-GFP PC-9GR was 0.985 ± 0.068; in the test on IL-6-GFP PC-9 it was 0.66 ± 0.29.
On the same counts, the results for `CCCCCCCCc1ccc(CCC(N)(CO)CO)cc1` [Fingolimod] are 0.513 ± 0.18 and 0.924 ± 0.37.
On the same counts, the results for `CCN(CC)CCNC(=O)c1c(C)[nH]c(/C=C2\C(=O)Nc3ccc(F)cc32)c1C.O=C(O)CC(O)C(=O)O` [Sunitinib Malate] are 1.01 ± 0.063 and 0.453 ± 0.52.
As to `O=C1CCCC2C3CCC[N+]4([O-])CCCC(CN12)C34` (stereo not drawn) [Oxymatrine], the results for the cell viability with IL-6-GFP PC-9GR and with IL-6-GFP PC-9 were 1.47 ± 0.16 and 1.33 ± 0.068, respectively.
On the same counts, the results for `CC(C)(C)c1nc(-c2cccc(NS(=O)(=O)c3c(F)cccc3F)c2F)c(-c2ccnc(N)n2)s1` are 1.14 ± 0.12 and 0.77 ± 0.035.
Regarding `NC(CCC(=O)NC(CS)C(=O)NCC(=O)O)C(=O)O` (stereo not drawn) [Glutathione], the cell viability in the test with IL-6-GFP PC-9GR came out at 1.06 ± 0.11; in the test with IL-6-GFP PC-9, 1.1 ± 0.15.
